Data on six compounds can be found in PubChem BioAssay (EPA / NIEHS).

Read-out in test [1]: serum amyloid A (SAA), SAA1 (gene 6288)
In words: BSK_CASM3C_SAA: BioMAP Diversity Plus: CASM3C Assay for serum amyloid A (SAA) Biomarker Activity (AID 2283049).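 Also: SAA protein level quantified by ELISA.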 The following applies: primary human coronary artery smooth muscle cells; actives raise or lower the signal.

The nature of test [2]: BSK_CASM3C_SRB: Viability Assessment in the BioMAP Diversity Plus: CASM3C Assay (AID 2283050). The following applies: primary human coronary artery smooth muscle cells.
Read-out in test [3]: Thrombomodulin, THBD (gene 7056)
In words: BSK_CASM3C_Thrombomodulin: BioMAP Diversity Plus: CASM3C Assay for Thrombomodulin Biomarker Activity (AID 2283051).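 Also: thrombomodulin protein level measured by ELISA 24 h after dosing.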 The following applies: primary human coronary artery smooth muscle cells; actives raise or lower the signal.

Read-out in test [4]: Tissue Factor, F3 (gene 2152)
In words: BSK_CASM3C_TissueFactor: BioMAP Diversity Plus: CASM3C Assay for Tissue Factor Biomarker Activity (AID 2283052).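 Also: cell surface tissue factor protein level read by ELISA.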 The following applies: primary human coronary artery smooth muscle cells; actives raise or lower the signal.

Read-out in test [5]: Interferon-gamma inducible Protein 10 (IP10), CXCL10 (gene 3627)
In words: BSK_hDFCGF_IP10: BioMAP Diversity Plus: hDFCGF Assay for Interferon-gamma inducible Protein 10 (IP10) Biomarker Activity (AID 2283053). The settings on record: primary human foreskin fibroblasts; actives raise or lower the signal. Put shortly: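 Primary human foreskin fibroblasts exposed to chemicals for 24 h. IP-10 measured by ELISA; changes fitted bidirectionally against DMSO baseline.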

Read-out in test [6]: Urokinase-type plasminogen activator receptor (uPAR), PLAUR (gene 5329)
In words: BSK_CASM3C_uPAR: BioMAP Diversity Plus: CASM3C Assay for Urokinase-type plasminogen activator receptor (uPAR) Biomarker Activity (AID 2283054).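 Also: cell-surface uPAR protein level quantified by ELISA.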 The following applies: primary human coronary artery smooth muscle cells; actives raise or lower the signal.

Read-out in test [7]: Vascular cell adhesion molecule 1 (VCAM1), VCAM1 (gene 7412)
In words: BSK_CASM3C_VCAM1: BioMAP Diversity Plus: CASM3C Assay for Vascular cell adhesion molecule 1 (VCAM1) Biomarker Activity (AID 2283055).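 Also: VCAM-1 protein level quantified by ELISA on the cells.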 The settings on record: primary human coronary artery smooth muscle cells; actives raise or lower the signal.

Read-out in test [8]: Collagen III, COL3A1 (gene 1281)
In words: BSK_hDFCGF_CollagenIII: BioMAP Diversity Plus: hDFCGF Assay for Collagen III Biomarker Activity (AID 2283056). The settings on record: primary human foreskin fibroblasts; actives raise or lower the signal. The method, boiled down:
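Response relative to DMSO, fitted in both directions, reflects ELISA-measured collagen III in human primary skin fibroblasts 24 h after compound addition.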

Read-out in test [9]: Epidermal growth factor receptor (EGFR), EGFR (gene 1956)
In words: BSK_hDFCGF_EGFR: BioMAP Diversity Plus: hDFCGF Assay for Epidermal growth factor receptor (EGFR) Biomarker Activity (AID 2283057). The settings on record: primary human foreskin fibroblasts; actives raise or lower the signal. Put shortly: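 Primary human foreskin fibroblasts (hDFCGF system), sampled 24 h after dosing; EGFR quantified by ELISA. Bidirectional fit relative to DMSO baseline; SRB total-protein staining in parallel cultures for cytotoxicity.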

Read-out in test [10]: Interleukin-8 (IL8), CXCL8 (gene 3576)
In words: BSK_hDFCGF_IL8: BioMAP Diversity Plus: hDFCGF Assay for Interleukin-8 (IL8) Biomarker Activity (AID 2283058). The following applies: primary human foreskin fibroblasts; actives raise or lower the signal. The method, boiled down: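 Fibroblast monolayers (human foreskin, hDFCGF) received test chemical for 24 h before ELISA detection of IL-8; either increases or decreases relative to DMSO count as activity.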

Read-out in test [11]: Macrophage colony-stimulating factor (MCSF), CSF1 (gene 1435)
In words: BSK_hDFCGF_MCSF: BioMAP Diversity Plus: hDFCGF Assay for Macrophage colony-stimulating factor (MCSF) Biomarker Activity (AID 2283060). The following applies: primary human foreskin fibroblasts; actives raise or lower the signal. The method, boiled down:
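fibroblasts (human foreskin, primary), 24 h post-dose; M-CSF by ELISA; bidirectional fit, DMSO = baseline.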

Test [12] in a line: BSK_hDFCGF_SRB: Viability Assessment in the BioMAP Diversity Plus: hDFCGF Assay (AID 2283061).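 Also: cells exposed to compound for 24 h before the read.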 The settings on record: primary human foreskin fibroblasts. The method, boiled down: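 SRB-based viability read on primary human skin fibroblasts at 24 h: TCA fixation, 0.1% dye, 560 nm. Gain or loss of signal is fitted against the DMSO negative control.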
Read-out in test [13]: TIMP metallopeptidase inhibitor 1 (TIMP1), TIMP1 (gene 7076)
In words: BSK_hDFCGF_TIMP1: BioMAP Diversity Plus: hDFCGF Assay for TIMP metallopeptidase inhibitor 1 (TIMP1) Biomarker Activity (AID 2283062). The following applies: primary human foreskin fibroblasts; actives raise or lower the signal. Put shortly:
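Bidirectional curve fitting against DMSO baseline yielded this endpoint, based on ELISA detection of TIMP-1 in primary human foreskin fibroblasts exposed to compound for 24 h.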

Read-out in test [14]: Monokine induced gamma interferon (MIG), CXCL9 (gene 4283)
In words: BSK_hDFCGF_MIG: BioMAP Diversity Plus: hDFCGF Assay for Monokine induced gamma interferon (MIG) Biomarker Activity (AID 2283063). The following applies: primary human foreskin fibroblasts; actives raise or lower the signal. The method, boiled down:
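Endpoint derived by bidirectional fitting relative to DMSO; MIG quantified via ELISA in primary human foreskin fibroblasts harvested 24 h after dosing.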

Read-out in test [15]: Matrix Metallopeptidase 1 (MMP1), MMP1 (gene 4312)
In words: BSK_hDFCGF_MMP1: BioMAP Diversity Plus: hDFCGF Assay for Matrix Metallopeptidase 1 (MMP1) Biomarker Activity (AID 2283064). The settings on record: primary human foreskin fibroblasts; actives raise or lower the signal. The method, boiled down:
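Primary human foreskin fibroblasts exposed to chemicals for 24 h; MMP1 measured by ELISA. Cytotoxicity tracked by SRB staining in parallel cultures; bidirectional fit relative to DMSO.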

Read-out in test [16]: Vascular cell adhesion molecule 1 (VCAM1), VCAM1 (gene 7412)
In words: BSK_hDFCGF_VCAM1: BioMAP Diversity Plus: hDFCGF Assay for Vascular cell adhesion molecule 1 (VCAM1) Biomarker Activity (AID 2283065).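 As to AC50: VCAM-1 protein level quantified by ELISA after 24 h chemical exposure.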 The following applies: primary human foreskin fibroblasts; actives raise or lower the signal. Put shortly:
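Measured after 24 h chemical treatment of primary human skin fibroblasts, VCAM-1 was detected by ELISA and concentration-response analysed in both directions versus DMSO vehicle.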

Read-out in test [17]: Plasminogen activator inhibitor-1 (PAI1), SERPINE1 (gene 5054)
In words: BSK_hDFCGF_PAI1: BioMAP Diversity Plus: hDFCGF Assay for Plasminogen activator inhibitor-1 (PAI1) Biomarker Activity (AID 2283066). The settings on record: primary human foreskin fibroblasts; actives raise or lower the signal. Put shortly: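 Human foreskin fibroblast primary cells, 24 h chemical exposure; PAI-1 measured by ELISA. Bidirectional fitting relative to DMSO; parallel cultures stained with SRB for total protein to flag overt cytotoxicity.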

Read-out in test [18]: Intercellular Adhesion Molecule 1 (ICAM1), ICAM1 (gene 3383)
In words: BSK_KF3CT_ICAM1: BioMAP Diversity Plus: KF3CT Assay for Intercellular Adhesion Molecule 1 (ICAM1) Biomarker Activity (AID 2283067). The settings on record: primary human keratinocytes with fibroblasts; actives raise or lower the signal. The method, boiled down:
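Bidirectional curve fitting against a DMSO baseline was applied to ICAM-1 ELISA signal from primary human skin co-cultures harvested 24 h after treatment, with SRB staining of parallel wells for overt cytotoxicity.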

Test [19] can be described thus: BSK_hDFCGF_Proliferation: Cell Proliferation Assessment in the BioMAP Diversity Plus: hDFCGF Assay (AID 2283059).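 Also: curves fitted for both rise and fall of signal versus DMSO baseline.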 The following applies: primary human foreskin fibroblasts. The method, boiled down: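 This proliferation readout used SRB total-protein staining of human foreskin fibroblasts […], normalized to DMSO with bidirectional curve fitting.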

Read-out in test [20]: Interferon-gamma inducible Protein 10 (IP10), CXCL10 (gene 3627)
In words: BSK_KF3CT_IP10: BioMAP Diversity Plus: KF3CT Assay for Interferon-gamma inducible Protein 10 (IP10) Biomarker Activity (AID 2283068). The settings on record: primary human keratinocytes with fibroblasts; actives raise or lower the signal. The method, boiled down: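 Signal is secreted/surface IP-10 by ELISA in a human primary skin co-culture of keratinocytes and foreskin fibroblasts, taken 24 h post-dosing; DMSO served as negative control.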

SMILES strings stand for the structures. Some compounds were tested as several samples or in several runs, with calls that do not always agree. Activity calls are given as the source filed them. The calls were made as follows: active = hit-call score of the fitted dose curve at least 0.9, where 1 is the maximum; inactive = score below 0.9.

Usually AC50 stands for the concentration giving half of the maximal activity seen. Regarding `O=C1C2(Cl)C3(Cl)C4(Cl)C(Cl)(Cl)C5(Cl)C3(Cl)C1(Cl)C5(Cl)C24Cl` (configuration not stated), the AC50 in test [1] was 23.3 µM (active); in [2], 24 µM (active); in test [3] it was 33.6 µM (active); in test [4] it was 19.3 µM (active); in [5], 4.03 µM (active); in test [6], 18 µM (active). Also, the AC50 in [7] was 29 µM (active); in test [8], 3.46 µM (active); in test [9], 2.09 µM (active); in [10], 14.3 µM (active); in test [11], 21.9 µM (active); in [12], 16.4 µM (active). In addition, the AC50 is 30 µM (active) in [13]; 31 µM (active) in test [14]; 19.3 µM (active) in [15]; 4.35 µM (active) in test [16]; 8.81 µM (active) in test [17]; 33 µM (active) in [18].

In the case of `Nc1cccc2ccccc12`, the outcome in test [1], in [2], in [4], in [6], in test [7] and in test [9] was inactive. Moreover, the result in [10], in [14], in test [18] and in [20] was inactive. In addition, the concentration at half-maximal activity (AC50) was 15.2 µM (active) in [3]; 31.6 µM (active) in test [5]; 27.1 µM (active) in test [8]; 13.6 µM (active) in [19]; 20 µM (active) in [11]; 32 µM (active) in test [12]. For the same compound, the AC50 in [13] was 27.7 µM (active); in test [15], 33.1 µM (active); in test [16] it was 25.9 µM (active); in test [17], 20 µM (active).

Turning to `CCCCC(CC)CO[N+](=O)[O-]` (configuration not stated), the outcome in test [1], in test [3], in [4], in test [5], in test [8] and in test [9] was inactive. The outcome in test [10], in [19], in test [11], in test [12], in [13] and in test [14] was inactive. In addition, the outcome in [15], in test [16] and in test [17] was inactive. In addition, the AC50 was 33.6 µM (active) in test [2]; 3.05 µM (active) in [6]; 34.1 µM (active) in [7]; 30.9 µM (active) in test [18]; 30.2 µM (active) in test [20].

Regarding `ClC1=C(Cl)[C@]2(Cl)[C@H]3[C@H]([C@H]4C=C[C@H]3C4)[C@@]1(Cl)C2(Cl)Cl`, the outcome in [1], in [2], in test [3], in [5], in test [6] and in test [7] was inactive. Further, the result in [9], in test [10], in [12], in test [13], in [14] and in test [15] was inactive. Besides, the result in test [18] and in [20] was inactive. In addition, the AC50 in test [4] is 0.266 µM (active); in [8], 4.4 µM (active); in [11] it was 0.492 µM (active); in test [16], 6.26 µM (active); in test [17], 1.16 µM (active).

Regarding `CC(=O)OC(c1ccccc1)C(Cl)(Cl)Cl` (configuration not stated), the outcome in test [1], in [2], in test [3], in test [4], in test [5] and in [6] was inactive. The result in test [7], in [8], in test [9], in test [10], in test [11] and in test [12] was inactive. In addition, the outcome in [13], in test [14], in [15], in test [16], in test [17] and in test [18] was inactive. Moreover, in test [20], the outcome was inactive. Further, the AC50 in test [14] is 36.7 µM (active).

Turning to `COP(=S)(OC)Oc1ccc(Sc2ccc(OP(=S)(OC)OC)cc2)cc1`, the outcome in test [1], in test [2], in [4], in test [5], in test [6] and in [7] was inactive. Moreover, the outcome in test [8], in test [9], in [10], in test [11], in test [12] and in test [13] was inactive. The result in test [14], in test [15], in test [16] and in test [18] was inactive. The AC50 was 12.6 µM (active) in test [3], 20 µM (active) in [19], 0.382 µM (active) in test [17] and 20 µM (active) in test [20].
